PubChem BioAssay (EPA / NIEHS)
Records with an inconclusive call do not appear. Active and inactive are the calls of the source. The calls were made as follows, unless noted: active = hit-call score of the fitted dose curve at least 0.9, where 1 is the maximum; inactive = score below 0.9.

Tests used:
[1] = target: Retinoic acid receptor RXR-alpha (Homo sapiens) (UniProt P19793); assay: ATG_RXRa_TRANS: Attagene TRANS-FACTORIAL HepG2 Assay for human Retinoid X Receptor alpha (RXRa) (AID 2283012; active = hit-call score of the fitted dose curve at least 0.9, where 1 is the maximum)
Summary of the method: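 Cells (HepG2) carried transiently transfected GAL4-responsive reporter units. Following a 24 h chemical incubation, reporter mRNA induction was read via RT-PCR fragment analysis; DMSO served as negative control and baseline.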

[2] = target: human Thyroid Receptor alpha (THRa1), THRA (gene 7067) (UniProt P10827); assay: ATG_THRa1_TRANS: Attagene TRANS-FACTORIAL HepG2 Assay for human Thyroid Receptor alpha (THRa1) (AID 2283014; active = hit-call score of the fitted dose curve at least 0.9, where 1 is the maximum)
Summary of the method: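 HepG2 cells transiently transfected with multiplexed GAL4-UAS reporter units for exogenous chimeric THRa1-Gal4; reporter mRNA measured 24 h after dosing by RT-PCR, 6-FAM labelling, HpaI digestion and capillary electrophoresis. Gain-of-signal fitted versus DMSO baseline.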

[3] = read-out: E-selectin (Homo sapiens) (UniProt P16581); assay: BSK_3C_Eselectin: BioMAP Diversity Plus: 3C Assay for Eselectin Biomarker Activity (AID 2283015); conditions: primary human endothelial cells (HUVEC); actives raise or lower the signal
Summary of the method: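 Primary human umbilical vein endothelial cells (3C system) were dosed with chemical and cell-surface E-selectin measured by ELISA 24 h later. Bidirectional curve fitting used DMSO as negative control and baseline.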

[4] = read-out: Monocyte Chemoattractant Protein-1 (MCP1), CCL2 (gene 6347); assay: BSK_3C_MCP1: BioMAP Diversity Plus: 3C Assay for Monocyte Chemoattractant Protein-1 (MCP1) Biomarker Activity (AID 2283017); conditions: primary human endothelial cells (HUVEC); actives raise or lower the signal
Summary of the method: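 Primary human umbilical vein endothelial cells (3C system) were exposed to test chemical for 24 h, after which MCP-1 was quantified by ELISA. Activity was fitted bidirectionally against DMSO as negative control and baseline.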

[5] = read-out: Monocyte Chemoattractant Protein-1 (MCP1), CCL2 (gene 6347); assay: BSK_4H_MCP1: BioMAP Diversity Plus: 4H Assay for Monocyte Chemoattractant Protein-1 (MCP1) Biomarker Activity (AID 2283018); conditions: primary human endothelial cells (HUVEC); actives raise or lower the signal
Summary of the method: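 Readout: MCP-1 ELISA on compound-treated HUVEC, sampled 24 h post-dosing. Baseline and negative control DMSO; bidirectional fit. Overt toxicity checked alongside by sulforhodamine B protein staining at time of biomarker measurement.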

[6] = read-out: Human Leukocyte Antigen - DR isotype (HLADR), HLA-DRA (gene 3122); assay: BSK_3C_HLADR: BioMAP Diversity Plus: 3C Assay for Human Leukocyte Antigen - DR isotype (HLADR) Biomarker Activity (AID 2283019); conditions: primary human endothelial cells (HUVEC); actives raise or lower the signal
Summary of the method: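 Primary human umbilical vein endothelial cells (3C system) were dosed with compound and cell-surface HLA-DR was quantified by ELISA at 24 h. Activity was fitted bidirectionally against DMSO as negative control and baseline.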

[7] = read-out: Interleukin-8 (IL8), CXCL8 (gene 3576); assay: BSK_3C_IL8: BioMAP Diversity Plus: 3C Assay for Interleukin-8 (IL8) Biomarker Activity (AID 2283020); conditions: primary human endothelial cells (HUVEC); actives raise or lower the signal
Summary of the method: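 Human vascular endothelial cells (umbilical vein) in the 3C system; IL-8 level detected by ELISA at 24 h post-dose, with DMSO as baseline.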

[8] = read-out: Monokine induced gamma interferon (MIG), CXCL9 (gene 4283); assay: BSK_3C_MIG: BioMAP Diversity Plus: 3C Assay for Monokine induced gamma interferon (MIG) Biomarker Activity (AID 2283021); conditions: primary human endothelial cells (HUVEC); actives raise or lower the signal;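 as to AC50: MIG protein level measured by immunoassay in the treated endothelial cultures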
Summary of the method: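 After 24 h of treatment, human umbilical vein endothelial cultures (3C system) had their MIG biomarker level determined by ELISA, with DMSO serving as negative control.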

[9] = BSK_3C_SRB: Viability Assessment in the BioMAP Diversity Plus: 3C Assay (AID 2283023); conditions: primary human endothelial cells (HUVEC);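 also: fitted both ways against DMSO so a hit may be signal rise or drop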
Summary of the method: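 Primary human umbilical vein endothelial cells in the 3C system were read 24 h after compound dosing. Total protein was stained with 0.1% sulforhodamine B after 10% TCA fixation and read at 560 nm, with bidirectional fitting against DMSO as baseline.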

[10] = read-out: Matrix Metallopeptidase 1 (MMP1), MMP1 (gene 4312); assay: BSK_BE3C_MMP1: BioMAP Diversity Plus: BE3C Assay for Matrix Metallopeptidase 1 (MMP1) Biomarker Activity (AID 2283024); conditions: primary human bronchial epithelial cells; actives raise or lower the signal
Summary of the method: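 Dose cells, wait 24 h, run MMP1 ELISA; cells are human bronchial epithelial primaries. Both increases and decreases relative to DMSO counted.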

[11] = BSK_3C_Vis: BioMAP Diversity Plus: 3C Assay for Morphology Visualization (AID 2283025); conditions: primary human endothelial cells (HUVEC);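 also: fitted both ways so gain or loss versus DMSO counts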;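 as to AC50: light microscopy image of cell morphology used as background control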
Summary of the method: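 Endothelial cells from human umbilical vein were treated with test chemicals for 24 h and inspected by light microscopy for changes in cell conformation.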

[12] = read-out: Pselectin, SELP (gene 6403); assay: BSK_4H_Pselectin: BioMAP Diversity Plus: 4H Assay for Pselectin Biomarker Activity (AID 2283026); conditions: primary human endothelial cells (HUVEC); actives raise or lower the signal
Summary of the method: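 Human vascular endothelium from umbilical vein; P-selectin measured by ELISA at 24 h post-dose, with cytotoxicity checked by sulforhodamine B total-protein staining in parallel cultures (0.1% SRB after 10% TCA fixation, read at 560 nm).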

[13] = BSK_4H_SRB: Viability Assessment in the BioMAP Diversity Plus: 4H Assay (AID 2283027); conditions: primary human endothelial cells (HUVEC);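 also: cells exposed to compound for 24 h before staining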;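 as to AC50: curves fitted both ways versus DMSO so AC50 may be loss or gain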
Summary of the method: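 Human umbilical vein endothelial cells, 24 h after chemical dosing; total protein measured by 0.1% sulforhodamine B staining after 10% TCA fixation, read at 560 nm. Bidirectional fitting against DMSO.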

[14] = BSK_BE3C_SRB: Viability Assessment in the BioMAP Diversity Plus: BE3C Assay (AID 2283028); conditions: primary human bronchial epithelial cells;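 as to AC50: fitted both ways so AC50 may mark signal gain or loss versus DMSO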
Summary of the method: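 Human primary bronchial epithelial cells were exposed to test chemicals for 24 h. Total protein in parallel cultures was then measured by staining with 0.1% sulforhodamine B after 10% TCA fixation, with absorbance read at 560 nm. Activity was fitted bidirectionally against DMSO.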

[15] = read-out: Thrombomodulin, THBD (gene 7056); assay: BSK_3C_Thrombomodulin: BioMAP Diversity Plus: 3C Assay for Thrombomodulin Biomarker Activity (AID 2283029); conditions: primary human endothelial cells (HUVEC); actives raise or lower the signal
Summary of the method: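 Thrombomodulin ELISA, human primary HUVEC, 24 h post-dose; data fitted in both directions relative to DMSO.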

[16] = read-out: Urokinase-type plasminogen activator receptor (uPAR), PLAUR (gene 5329); assay: BSK_4H_uPAR: BioMAP Diversity Plus: 4H Assay for Urokinase-type plasminogen activator receptor (uPAR) Biomarker Activity (AID 2283030); conditions: primary human endothelial cells (HUVEC); actives raise or lower the signal
Summary of the method: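 Primary human umbilical vein endothelial cells were exposed to chemical for 24 h before cell-surface uPAR was quantified by ELISA. Activity was fitted bidirectionally against the DMSO negative control baseline.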

[17] = read-out: Vascular endothelial growth factor receptor 2 (Homo sapiens) (UniProt P35968); assay: BSK_4H_VEGFRII: BioMAP Diversity Plus: 4H Assay for Vascular endothelial growth factor receptor 2 (VEGFR2) Biomarker Activity (AID 2283031); conditions: primary human endothelial cells (HUVEC); actives raise or lower the signal
Summary of the method: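 Primary human umbilical vein endothelial cells in the BioMAP 4H system were dosed with test chemical, and 24 h later VEGFRII was measured by ELISA. Activity was fitted bidirectionally against DMSO as negative control and baseline.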

[18] = read-out: Interleukin-1 alpha (IL1a), IL1A (gene 3552); assay: BSK_BE3C_IL1a: BioMAP Diversity Plus: BE3C Assay for Interleukin-1 alpha (IL1a) Biomarker Activity (AID 2283016); conditions: primary human bronchial epithelial cells; actives raise or lower the signal
Summary of the method: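 Cultures of primary human bronchial epithelial cells receive test chemical. After 24 h, IL-1a is quantified by ELISA, while parallel wells are fixed in TCA and SRB-stained for total protein. Changes in either direction are fitted relative to DMSO.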

[19] = target: human Vitamin D Receptor (VDR), VDR (gene 7421) (UniProt P11473); assay: ATG_VDR_TRANS: Attagene TRANS-FACTORIAL HepG2 Assay for human Vitamin D Receptor (VDR) (AID 2283022; active = hit-call score of the fitted dose curve at least 0.9, where 1 is the maximum)
Summary of the method: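 HepG2 cells were transiently transfected with multiple GAL4-UAS reporter units, so signal reflects exogenous chimeric receptor-Gal4 activity. After 24 h compound exposure, reporter mRNA was measured by RT-PCR, fluorescent labelling and capillary electrophoresis, fitted for gain of signal versus DMSO.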

[20] = target: human Retinoid X Receptor beta (RXRb), RXRB (gene 6257) (UniProt P28702); assay: ATG_RXRb_TRANS: Attagene TRANS-FACTORIAL HepG2 Assay for human Retinoid X Receptor beta (RXRb) (AID 2283013; active = hit-call score of the fitted dose curve at least 0.9, where 1 is the maximum)
Summary of the method: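 Multiplexed TRANS reporter assay in HepG2; 24 h dosing; reporter mRNA by RT-PCR/CE fluorescence; gain-of-signal relative to DMSO.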

Measured: AC50

Sequence of human Thyroid Receptor alpha (THRa1), THRA (gene 7067) (P10827 whole entry, looked up, the tested form may be a part): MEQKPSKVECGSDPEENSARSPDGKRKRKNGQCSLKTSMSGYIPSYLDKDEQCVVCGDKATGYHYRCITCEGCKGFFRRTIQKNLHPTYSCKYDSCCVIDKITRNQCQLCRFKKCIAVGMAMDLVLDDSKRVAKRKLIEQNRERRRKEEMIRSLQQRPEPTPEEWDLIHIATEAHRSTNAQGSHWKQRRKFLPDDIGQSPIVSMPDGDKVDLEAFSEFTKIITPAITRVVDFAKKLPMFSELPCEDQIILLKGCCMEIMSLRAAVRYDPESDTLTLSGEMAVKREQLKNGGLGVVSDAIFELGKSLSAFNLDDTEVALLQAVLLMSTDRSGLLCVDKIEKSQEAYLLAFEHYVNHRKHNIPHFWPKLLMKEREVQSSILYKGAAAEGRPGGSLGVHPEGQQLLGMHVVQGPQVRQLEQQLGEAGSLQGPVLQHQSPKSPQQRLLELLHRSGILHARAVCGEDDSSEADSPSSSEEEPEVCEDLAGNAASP
Sequence of E-selectin (Homo sapiens) (P16581 whole entry, looked up): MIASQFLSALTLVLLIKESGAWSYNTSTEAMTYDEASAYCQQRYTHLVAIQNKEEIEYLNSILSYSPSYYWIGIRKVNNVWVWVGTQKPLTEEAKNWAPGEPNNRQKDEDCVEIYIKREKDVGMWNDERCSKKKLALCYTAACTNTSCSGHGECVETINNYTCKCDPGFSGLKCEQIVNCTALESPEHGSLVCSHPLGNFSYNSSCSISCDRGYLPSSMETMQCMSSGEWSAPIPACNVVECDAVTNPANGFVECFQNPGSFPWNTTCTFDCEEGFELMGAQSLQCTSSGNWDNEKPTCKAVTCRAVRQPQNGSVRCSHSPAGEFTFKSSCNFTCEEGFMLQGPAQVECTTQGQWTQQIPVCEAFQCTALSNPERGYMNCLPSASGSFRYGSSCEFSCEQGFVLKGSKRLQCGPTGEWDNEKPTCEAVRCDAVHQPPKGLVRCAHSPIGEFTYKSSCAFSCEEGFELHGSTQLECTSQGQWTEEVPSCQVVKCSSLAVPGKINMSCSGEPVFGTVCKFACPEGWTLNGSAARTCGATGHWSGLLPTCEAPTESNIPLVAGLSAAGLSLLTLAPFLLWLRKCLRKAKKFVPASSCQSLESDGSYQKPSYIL
Sequence of Retinoic acid receptor RXR-alpha (Homo sapiens) (P19793 whole entry, looked up, the tested form may be a part): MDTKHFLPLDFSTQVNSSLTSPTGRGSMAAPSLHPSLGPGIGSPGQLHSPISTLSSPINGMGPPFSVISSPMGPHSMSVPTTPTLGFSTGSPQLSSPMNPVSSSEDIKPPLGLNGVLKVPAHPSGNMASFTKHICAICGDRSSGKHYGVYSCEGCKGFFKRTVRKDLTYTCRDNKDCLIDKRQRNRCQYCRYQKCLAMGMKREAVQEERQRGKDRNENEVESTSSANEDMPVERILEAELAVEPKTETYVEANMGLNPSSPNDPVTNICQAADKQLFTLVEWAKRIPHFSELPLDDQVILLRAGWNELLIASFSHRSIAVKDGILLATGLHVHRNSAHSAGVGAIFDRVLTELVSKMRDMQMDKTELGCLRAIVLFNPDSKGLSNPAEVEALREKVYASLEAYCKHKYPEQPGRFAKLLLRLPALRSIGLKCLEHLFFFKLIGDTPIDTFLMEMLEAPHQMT
Sequence of human Vitamin D Receptor (VDR), VDR (gene 7421) (P11473 whole entry, looked up, the tested form may be a part): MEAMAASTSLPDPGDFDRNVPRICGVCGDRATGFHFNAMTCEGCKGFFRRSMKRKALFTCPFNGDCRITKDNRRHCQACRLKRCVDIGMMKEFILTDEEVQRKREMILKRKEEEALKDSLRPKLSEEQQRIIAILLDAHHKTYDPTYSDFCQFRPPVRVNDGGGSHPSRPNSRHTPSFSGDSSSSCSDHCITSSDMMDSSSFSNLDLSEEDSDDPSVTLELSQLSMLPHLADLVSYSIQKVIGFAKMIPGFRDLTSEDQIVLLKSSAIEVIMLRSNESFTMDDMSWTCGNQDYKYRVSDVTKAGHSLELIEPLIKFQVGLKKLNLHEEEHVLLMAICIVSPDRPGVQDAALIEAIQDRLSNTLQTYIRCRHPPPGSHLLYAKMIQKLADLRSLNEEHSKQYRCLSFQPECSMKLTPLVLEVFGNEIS
Sequence of human Retinoid X Receptor beta (RXRb), RXRB (gene 6257) (P28702 whole entry, looked up): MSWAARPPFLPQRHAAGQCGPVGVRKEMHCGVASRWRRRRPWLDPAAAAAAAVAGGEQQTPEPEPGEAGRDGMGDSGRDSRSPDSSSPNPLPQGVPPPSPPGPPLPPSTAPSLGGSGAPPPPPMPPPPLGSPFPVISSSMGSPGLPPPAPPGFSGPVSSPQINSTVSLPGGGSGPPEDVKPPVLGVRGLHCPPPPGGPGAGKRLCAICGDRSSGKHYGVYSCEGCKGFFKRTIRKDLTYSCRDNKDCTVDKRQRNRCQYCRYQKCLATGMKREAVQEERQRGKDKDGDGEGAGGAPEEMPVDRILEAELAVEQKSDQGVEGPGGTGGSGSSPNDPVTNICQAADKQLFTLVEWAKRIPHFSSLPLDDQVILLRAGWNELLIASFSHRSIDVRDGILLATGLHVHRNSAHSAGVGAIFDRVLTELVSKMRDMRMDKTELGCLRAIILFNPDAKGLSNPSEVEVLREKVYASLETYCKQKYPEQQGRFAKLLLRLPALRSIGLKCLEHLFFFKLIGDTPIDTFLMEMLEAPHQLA

CC#C[C@]1(O)CC[C@H]2[C@@H]3CCC4=CC(=O)CCC4=C3[C@@H](c3ccc(N(C)C)cc3)C[C@@]21C
active: [3] 29.3 µM | [4] 36.3 µM | [5] 20 µM | [6] 37.7 µM | [7] 31.1 µM | [8] 38.3 µM | [9] 30.5 µM | [10] 0.623 µM | [12] 29.9 µM | [13] 29.1 µM | [16] 3.97 µM
inactive: [1] | [2] | [11] | [14] | [15] | [17]

CCCCCCC(=O)O
not listed: [13] | [14] | [20]
inactive: all other assays above

CN(C)C=O
active: [1] 4.99 µM | [20] 0.74 µM
not listed: [2] | [14] | [18] | [19]
inactive: all other assays above

COc1cc(CCC(=O)CC(=O)CCc2ccc(O)c(OC)c2)ccc1O
inactive: [20] | [2] | [19]

COCC(C)OCC(C)O (stereo not drawn)
active: [11] 39 µM
not listed: [1] | [2] | [14] | [18] | [19] | [20]
inactive: all other assays above

NC(=O)N1C(=O)C(C(=O)c2cc(Cl)cs2)c2cc(F)c(Cl)cc21 (stereo not drawn)
active: [4] 5.16 µM | [6] 13.4 µM | [9] 14 µM | [10] 2.77 µM | [11] 37.5 µM | [12] 11.4 µM | [14] 9.99 µM | [16] 12.7 µM
not listed: [13] | [18] | [20]
inactive: all other assays above

CCCCC[C@H](O)CC(=O)CCc1ccc(O)c(OC)c1
inactive: [2] | [19]

CN1CCN(c2ccccc2/C=C2\SCCN(c3ccc(Cl)c(Cl)c3)C2=O)CC1
inactive: [1] | [3] | [8] | [19] | [15] | [17]
active: [18] 30.9 µM | [4] 7.36 µM | [5] 20 µM | [6] 11.3 µM | [7] 3.55 µM | [9] 16.3 µM | [10] 32 µM | [11] 13.9 µM | [12] 6.28 µM | [13] 15 µM | [16] 5.49 µM
